The test system of assay [1] is Klebsiella pneumoniae. The conditions noted are these: Concentration 20 uM, ASSAY_TEST Inhibition of Bacterial Growth, detection method Absorption (OD600), MEDIA CAMHB, plate type 384well, NBS, CORNING #3640, time 18 hr.
Assay [2] deals with Candida albicans. The conditions noted are these: 20 µM.
Assay [3] concerns Cryptococcus neoformans. To be noted: Concentration 20 uM, ASSAY_TEST Inhibition of Fungal Growth, detection method Resazurin, Absorption (OD600-OD570), plate type 384well, NBS, CORNING #3640. (In general: Alamar Blue is a resazurin reagent that responds to reducing activity.)

SMILES strings stand for the structures. Several values for one entry are separate records, joined by “and”; a condition that tells them apart may be missing. Equal entries are not always repeated. Results with a measured potency or affinity are listed apart.

In general, Inhibition refers to the change of the read-out against control, counted positive when it falls. As for `CC(=O)OCC(CCn1cnc2cnc(N)nc21)COC(C)=O` [FAMCICLOVIR], the Inhibition in assay [1] was 11.51%; in assay [2] it was 2.72%; in assay [3] it was -0.79%.

For the compound `Cc1ccc(S(=O)(=O)NC(=O)NN2CCCCCC2)cc1` [TOLAZAMIDE], the Inhibition was -1.58% in assay [1], -0.09% in assay [2] and -7.48% in assay [3].

For `COc1ccc(OC)c(C(O)CNC(=O)CN)c1.Cl` (stereo unspecified) [MIDODRINE HYDROCHLORIDE], the Inhibition in assay [1] was 8.37%; in assay [2] it was 2.18%; in assay [3], -10.49%.

Turning to `C#C[C@]1(O)CC[C@H]2[C@@H]3CCC4=CC(=O)CC[C@@H]4[C@H]3CC[C@@]21CC` [LEVONORGESTREL], the results for the Inhibition in assay [1], in assay [2] and in assay [3] were 13.61%, 3.12% and 2.67%, respectively.

As to `O=C(NCCN1CCOCC1)c1ccc(Cl)cc1` [MOCLOBEMIDE], the Inhibition in assay [1] is 9.06%; in assay [2], 3.1%; in assay [3], -2.98%.

For the compound `COC(=O)C1=C(C)NC(C)=C(C(=O)OCC(C)C)C1c1ccccc1[N+](=O)[O-]` (stereo unspecified) [NISOLDIPINE], the values for the Inhibition in assay [1], in assay [2] and in assay [3] were 25.81%, 6.12% and 42.23%, respectively.

With `CC(=O)OCC(=O)C12OC3(CCCC3)OC1CC1C3CCC4=CC(=O)C=CC4(C)C3(F)C(O)CC12C` (stereo unspecified), the results for the Inhibition in assay [1], in assay [2] and in assay [3] were 13.26%, 3.39% and 1.74%, respectively.

With `CCc1ccc(CCOc2ccc(CC3SC(=O)NC3=O)cc2)nc1.Cl` (stereo unspecified) [PIOGLITAZONE HYDROCHLORIDE], the Inhibition was 2.41% in assay [1], 2.58% in assay [2] and -2.27% in assay [3].

Consider `NC(N)=Nc1nc(CSCC/C(N)=N/S(N)(=O)=O)cs1` [FAMOTIDINE], for which the Inhibition was 2.4% in assay [1], 3.01% in assay [2] and -2.8% in assay [3].

Take `C[C@@H]1C[C@H]2[C@@H]3CCC4=CC(=O)C=C[C@]4(C)[C@@]3(F)[C@@H](O)C[C@]2(C)[C@@]1(O)C(=O)CO` [DEXAMETHASONE]: the Inhibition is -0.78% and 2.8% in assay [1] (20 µM); 1.68% and 4.41% in assay [2]; -1.2% and -1.22% in assay [3] (20 µM).

With `Cc1occc(=O)c1O` [MALTOL], the Inhibition is 10.28% in assay [1], 4.42% in assay [2] and -2.15% in assay [3].

For the compound `CC(C)(C)C(O)/C=C/c1ccc2c(c1)OCO2` (stereo unspecified) [STIRIPENTOL], the results for the Inhibition in assay [1], in assay [2] and in assay [3] were 6.61%, 4.55% and 2.5%, respectively.

As to `COc1cc(C)c(/C=C/C(C)=C/C=C/C(C)=C/C(=O)O)c(C)c1C` [ACITRETIN], the values for the Inhibition in assay [1], in assay [2] and in assay [3] were 7.64%, 3.07% and -7.56%, respectively.

`CC(C)c1ccc2c(c1)c(SC(C)(C)C)c(CC(C)(C)C(=O)O)n2Cc1ccc(Cl)cc1`: the figures for the Inhibition in assay [1], in assay [2] and in assay [3] were 11.6%, 1.56% and -9.17%, respectively.

For the compound `CC[C@@H]1C(=O)OC[C@@H]1Cc1cncn1C.Cl` [PILOCARPINE HYDROCHLORIDE], the results for the Inhibition in assay [1], in assay [2] and in assay [3] were 13.79%, 2.29% and -1.97%, respectively.

As for `CCN(CC)CC1CCCCN1CC(=O)N1c2ccccc2C(=O)Nc2cccnc21` (stereo unspecified) [OTENZEPAD], the Inhibition in assay [1] worked out at 12.92%; in assay [2], 3.03%; in assay [3], 3.45%.

Consider `COc1ccccc1N1CCN(CCCNc2cc(=O)n(C)c(=O)n2C)CC1.Cl` [URAPIDIL HYDROCHLORIDE], for which the Inhibition in assay [1] was 17.15%; in assay [2] it was 3.19%; in assay [3] it was -6.92%.

Regarding `CC(C)NCC(O)c1cc(O)cc(O)c1` (stereo unspecified) [METAPROTERENOL], the Inhibition in assay [1] was 7.02%; in assay [2], 1.29%; in assay [3], 0.32%.

As to `Cc1cccc(C)c1NC(=O)C(C)N` (stereo unspecified) [TOCAINIDE], the Inhibition in assay [1] was found to be 13.74%; in assay [2], 1.33%; in assay [3], 0.27%.

In the case of `Nc1ccn([C@H]2CC[C@@H](CO)O2)c(=O)n1` [ZALCITABINE], the Inhibition in assay [1] is 8%; in assay [2], 0.46%; in assay [3], -0.26%.

Turning to `CCCNC(=O)NS(=O)(=O)c1ccc(Cl)cc1` [CHLORPROPAMIDE], the Inhibition stood at 11.38% in assay [1], 3.19% in assay [2] and 0% in assay [3].

Take `CN(C)[C@@H]1C(=O)C(C(=O)NCN2CCCC2)=C(O)[C@@]2(O)C(O)=C3C(=O)c4c(O)cccc4[C@@](C)(O)C3CC12` (stereo partly specified): the values for the Inhibition in assay [1], in assay [2] and in assay [3] were 7.32%, 0.75% and -8.19%, respectively.

`Cc1cccc(Nc2ccccc2C(=O)O)c1C` [MEFENAMIC ACID]: the Inhibition in assay [1] turned out to be 12.13%; in assay [2] it was 7.85%; in assay [3], 2.83%.

Consider `COc1ccc2cc([C@H](C)C(=O)[O-])ccc2c1.[Na+]` [NAPROXEN SODIUM], for which the Inhibition in assay [1] was 13.03%; in assay [2], 9.05%; in assay [3], -1.8%.

For `O=C1N[C@H](C(=O)O)CS1` [PROCYSTEINE], the Inhibition in assay [1] was 8.75%; in assay [2], 3.85%; in assay [3], -5.5%.

On to `CC(=O)OCC(=O)[C@@]1(O)CC[C@H]2[C@@H]3CCC4=CC(=O)C=C[C@]4(C)[C@H]3[C@@H](O)C[C@@]21C` [PREDNISOLONE ACETATE], for which the figures for the Inhibition in assay [1], in assay [2] and in assay [3] were 12.95%, 0.73% and -1.37%, respectively.

Consider `CN1CCN(c2nc3cc(C(F)(F)F)ccc3n3cccc23)CC1.O=C(O)/C=C\C(=O)O.O=C(O)/C=C\C(=O)O`, for which the results for the Inhibition in assay [1], in assay [2] and in assay [3] were 7.65%, 3.61% and 2.72%, respectively.
